Assay results from ChEMBL document CHEMBL1157539, “Thousands of chemical starting points for antimalarial lead identification” (Nature, 2010).

Columns and labels:
Format in all cases: functional
Plasmodium falciparum [1] = assay: GSK_TCMDC: Inhibition of Plasmodium falciparum 3D7 in whole red blood cells, using parasite LDH activity as an index of growth. Test compounds present at 2uM
Plasmodium falciparum [2] = assay: GSK_TCMDC: Inhibition of Plasmodium falciparum Dd2 in whole red blood cells, using parasite LDH activity as an index of growth. Test compounds present at 2uM
HepG2 = assay: GSK_TCMDC: Percent inhibition of human HepG2 cell line. Test compounds present at 10uM.

SMILES	Inhibition (Plasmodium falciparum [1])	Inhibition (Plasmodium falciparum [2])	Inhibition (HepG2)
NC(=O)c1cc2nc(Nc3ccc(F)cc3)nc(NC3CCC3)c2[nH]1.O=CO	100%	100%	0%
CC(C)NCc1ccc(-c2ccc(NC(=O)c3cccc(Cl)c3)cc2)cc1.O=C(O)C(F)(F)F	100%	14%	36%
COc1ccc(CNCc2ccsc2)cc1-c1ccc(S(=O)(=O)NCCN2CCCC2)s1.O=C(O)C(F)(F)F	100%	34%	39%
Nc1nc(N)c2c(CCc3ccc(Cl)c(Cl)c3)cccc2n1	100%	83%	51%
CCN(CC)CCOc1ccc(C(O)(C#CC(O)(c2ccc(OCCN(CC)CC)cc2)c2ccc([N+](=O)[O-])cc2)c2ccc([N+](=O)[O-])cc2)cc1 (configuration not stated)	98%	97%	55%
O=C(Nc1cccc(C(F)(F)F)c1)c1cccc(S(=O)(=O)NCC2CCCN(CC3CCCCC3)C2)c1.O=C(O)C(F)(F)F (configuration not stated)	99%	11%	17%
O=C(O)C(F)(F)F.O=S(=O)(NCCN1CCCC1)c1ccc(-c2cccc(CNC3Cc4ccccc4C3)c2)cc1	99%	57%	55%
O=C(Nc1cccc(CN2CCCN(Cc3cccc(O)c3)CC2)c1)c1ccc(-c2ccccc2)cc1.O=C(O)C(F)(F)F	100%	66%	28%
CS(=O)(=O)Cc1ccc(Nc2nccc(N3CCCc4cc(NC(=O)Nc5cccc(C(F)(F)F)c5)ccc43)n2)cc1	100%	99%	46%
